HT1080 IDH1KD tx = toxicity to HT-1080 IDH1 knockdown cells (counter line). HT-1080 IDH1 knockdown viability, ATP luminescence, 48 h. Potency, µM (series often up to 46.1 µM), most hits filed as cytotoxic. hit rate 2% among 360,000. AID 686971
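HT-1080-IDH1KD cells (IDH1 knocked down), 750/well in RPMI with 5% FBS, treated with compound 48 h at 37 degrees C. Viability by CellTiter-Glo luminescence, normalised to DMSO and no-cell wells; concentration-response curves classed.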
HepG2 viability = HepG2 cytotoxicity, counter-screen for TGF-b inhibitors | Potency, µM (series often up to 46.1 µM), most hits filed as cytotoxic | AID 588856 | hit rate 0.76% among 410,000 | HepG2 CAGA-GFP viability, ATP luminescence, 18 h
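CellTiter-Glo luminescence gave cytotoxicity after 18 hours at 37 degrees C. The cells were HepG2 CAGA-GFP in 1% FBS DMEM, stimulated with 500 pg/mL TGF-beta after compound addition. %Activity was normalised to no-cell wells (complete cell-killing) and DMSO (no toxicity), and curves were fitted and classified.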
HT1080NT lethal = kills 2HG-producing HT-1080-NT fibrosarcoma cells. HT-1080-NT fibrosarcoma viability, CellTiter-Glo ATP luminescence, 48 h. Potency, µM (titrated, usually from 46.1 µM), most hits filed as cytotoxic. hit rate 1.6% among 360,000. AID 686970;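 also: NT is the 2HG producing partner of a matched IDH1 knockdown line; nearly all actives have a fitted effect of over 55% in size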
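Toxicity toward the 2HG-producing NT line was scored as %Activity, normalised to DMSO and no-cell wells, from CellTiter-Glo luminescence after 48 hours' treatment.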
TDP1 cell noCPT = qHTS for Inhibitors of human tyrosyl-DNA phosphodiesterase 1 (TDP1): qHTS in cells in absence of CPT. DT40 Tdp1-/- hTDP1 cells, no CPT, ATP luminescence, 48 h. Potency, µM (top dose mostly 46.2 µM), most hits filed as inhibitors. hit rate 15% among 420,000; also: nearly all actives have a fitted effect of over 55% in size
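Stably hTDP1-transfected Tdp1-null chicken DT40 cells were treated with library compounds minus camptothecin and grown for at least 48 hr at 37 °C, after which cellular ATP was quantified by luminescence.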
TGFb inhibitor = blocks TGF-b signaling; Potency, µM (highest dose often 46.1 µM), usual class: inhibitors; HepG2 CAGA-GFP TGF-b/SMAD3 reporter, GFP fluorescence, 18 h; TGF-beta stimulated, 500 pg/mL final; AID 588855; hit rate 1.2% among 410,000; also: nearly all actives have a fitted effect of over 65% in size
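HEPG2 CAGA-GFP reporter cells (1000/well, DMEM with 1% FBS) received compounds, then recombinant TGF-beta at 500 pg/mL final for 18 hours at 37 degrees C. Per-cell GFP summed per well was normalised to unstimulated and stimulated DMSO controls before curve fitting.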
TDP1 cell CPT = growth inhibition of DT40 Tdp1-/-;hTDP1 cells with camptothecin (screen for TDP1 inhibitors) | AID 686979 | hit rate 12% among 420,000 | chicken DT40 Tdp1-/-;hTDP1 cells + 20 nM CPT, ATP luminescence, 48 h | Potency, µM (top dose mostly 46.2 µM), most hits filed as inhibitors; also: nearly all actives have a fitted effect of over 55% in size
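Chicken DT40 Tdp1-/- cells complemented with human TDP1, 400 cells/well, exposed to compounds plus 20 nM camptothecin for at least 48 h at 37 C; viability read as ATP content by CellTiter-Glo luminescence.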
A number is an active result; - = inactive; ? = inconclusive; . = no result given; ! = a repeat was not active. An excerpt weighted towards active compounds, which were near 17% of everything screened. Calls follow the shape of the dose curve; as a rule, active = well fitted curve in the direction sought with a large enough effect; inconclusive = small, poorly fitted or top-dose-only effect, or another doubt; inactive = no such curve, though single readings can be large; an effect the other way counts as inactive or inconclusive.

SMILES | HT1080 IDH1KD tx | HepG2 viability | HT1080NT lethal | TDP1 cell noCPT | TGFb inhibitor | TDP1 cell CPT
CCc1c(-c2cccc(OC)c2)ncn1Cc1cccc(-c2ccccc2)c1 | ? | . | 7.3µM | 8.2µM | . | 6.5µM
CCOC(=O)N1CCC(N2CCN(c3cc(C)ccc3C)CC2)CC1 | - | - | - | ? | - | 29.1µM
COc1cc(C(=O)Nc2ccc(-n3cnnn3)c(C)c2)cc(OC)c1OC | - | - | - | - | - | -
COc1ccc(C(c2nnnn2C2CCCCC2)N2CCN(c3ccc(OC)cc3)CC2)cc1 (stereo not drawn) | - | - | - | 16.4µM | - | 23.1µM
CCCNC(=O)C1CCC(Cn2c(=O)c3sccc3n(CC(=O)NCc3cccc(OC)c3OC)c2=O)CC1 (stereo not drawn) | . | - | . | 4.1µM | - | ?
O=C1CN(C(=O)c2ccc(S(=O)(=O)N3CCCCC3)cc2)C(c2ccc(F)cc2)c2cc(Br)ccc2N1 (stereo not drawn) | . | - | . | 21µM | ? | 26µM
NC(=O)C1CCCN(S(=O)(=O)c2ccccc2)C1 (stereo not drawn) | - | - | - | - | - | -
NC(=O)C1CCCN(CC(O)COCc2ccc(Cl)cc2)C1 (stereo not drawn) | - | - | - | - | - | -
CCOc1ccc(S(=O)(=O)Nc2cc3c(C(=O)OCc4ccccc4)c(C)oc3c3ccccc23)cc1 | . | - | . | 29µM | - | 12µM
Cc1cccc(C(=O)NCC(=O)OCC(=O)c2ccc(Cl)s2)c1 | - | - | - | - | - | -
CC(=O)Nc1ccc(S(=O)(=O)CC(=O)CS(=O)(=O)c2ccc(NC(C)=O)cc2)cc1 | - | - | - | ? | - | -
CCC(C)C(=O)Nc1ccc([N+](=O)[O-])cc1OC (stereo not drawn) | - | - | - | - | - | -
Cc1ccc(-n2c(=O)c3ccc(C(=O)NCc4ccco4)cc3n(Cc3cccc(Cl)c3)c2=O)cc1 | . | - | . | ? | - | -
CCc1ccc(NC(=O)CSc2nc3c(sc4ccccc43)c(=O)n2CCN(CC)CC)cc1 | . | - | . | 9.2µM | - | 15µM
COc1ccc(NC(=O)CN(C)C(=O)c2cn(-c3ccccc3)nc2-c2cccnc2)cc1 | - | - | - | ? | - | -
Cc1ccc2nc(N3CC(=O)Nc4ccccc43)nc(-c3ccccc3)c2c1 | 16.4µM | - | 18.4µM | ? | - | ?
Cn1nc(-c2ccccc2F)c2cc(C(=O)N3CCN(c4ccccc4F)CC3)sc21 | . | - | . | 7.31µM | ? | 4.11µM
N#Cc1nc(-c2ccc(OCc3ccc(Cl)cc3)cc2)oc1N1CCCCCC1 | . | - | . | ? | - | ?
CC(=O)Nc1ccc(S(=O)(=O)N2CCC3(CC2)CC(=O)c2ccccc2O3)cc1 | - | - | - | ? | - | ?
COc1ccc(N(CC(=O)NCCc2ccccc2)S(=O)(=O)c2ccccc2)c(OC)c1 | . | - | . | 20.6µM | ? | 20.6µM
COc1ccc(-c2cc3nc(-c4ccc(Br)cc4)cc(C(F)(F)F)n3n2)cc1 | . | - | . | - | - | -
Cc1nc(OCc2ccccc2)c2ccccc2n1 | - | - | - | ? | - | ?
CC(C)(C)C1CCc2[nH]c3ccccc3c(=O)c2C1 (stereo not drawn) | - | - | - | 20.6µM | - | 23.1µM
Cc1ccc(-n2[nH]c(C)c(C=Nc3cc(C)ccn3)c2=O)cc1 | 23µM | - | 10µM | ? | - | ?
O=C(O)c1n[nH]c2c1CC(C1CCCCC1)CC2 (stereo not drawn) | - | - | - | - | - | -
SMILES | HT1080 IDH1KD tx | HepG2 viability | HT1080NT lethal | TDP1 cell noCPT | TGFb inhibitor | TDP1 cell CPT
CC(=O)c1cc2c(cc1N/C(=N/S(=O)(=O)c1ccc(C)cc1)c1ccc(F)cc1)OCO2 | . | - | . | - | - | -
CN1CCN(c2ccc(NC(=O)COc3ccccc3Cl)cc2)CC1 | - | - | - | 16µM | - | 16µM
CCOc1cccc(C2c3[nH]c4ccccc4c3CCN2C(=O)CSCc2ccc(F)cc2)c1 (stereo not drawn) | . | - | . | 26µM | ? | 18µM
Cc1cc2nc(-c3ccc(F)cc3)c(Cc3cccc(Cl)c3)n2c(C)c1Br | - | . | - | ? | . | 23.1µM
CCCN1C2CCCC1CC(NC(=O)c1ccccc1Br)C2 (stereo not drawn) | - | - | - | - | ? | -
O=C(O)Cc1cc2ccccc2nc1C(=O)O | . | . | . | - | . | -
COc1cc(/C=N/N=C2/SCC(=O)N2c2ccc(O)cc2)ccc1O | - | - | - | 21µM | - | 9.2µM
Cc1ccc(Cc2c(-c3ccccc3)nc3cc(C)c(Br)c(C)n23)cc1 | - | - | - | ? | ? | ?
CC1(C)COC(/C=C/c2cccc([N+](=O)[O-])c2)=N1 | ? | - | ? | 11.6µM | ? | ?
Nc1ncnc2c1ncn2[C@@H]1O[C@H](CNS(=O)(=O)c2cc(S(=O)(=O)c3ccccc3)cs2)[C@@H](O)[C@H]1O | - | - | - | - | - | -
C=CCN(C(=O)CSc1nc2c(sc3ccccc32)c(=O)n1CCN(CC)CC)c1ccccc1 | ? | - | ? | 16µM | 18µM | 18µM
O=S(=O)(Cc1ccccc1)C(c1ccccc1)S(=O)(=O)Cc1ccccc1 | - | - | - | ? | - | -
COC(=O)C1C(=O)N(S(=O)(=O)c2ccc([N+](=O)[O-])cc2)c2ccccc21 (stereo not drawn) | - | . | - | - | . | -
Cc1ccc(N2CC(C)Cn3c2nc2c3c(=O)n(Cc3cccc(Cl)c3)c(=O)n2C)cc1 (stereo not drawn) | . | - | . | - | - | -
CCCCNC(=O)CSc1nc2n[nH]c(C)c2c(=N)n1-c1ccccc1CC | . | - | . | 10.3µM | - | 14.6µM
CCCOC1(C(F)(F)F)NC(=O)N(c2cccc(Cl)c2)C1=O (stereo not drawn) | . | - | . | . | - | .
CC1CC(N(C(=O)c2ccccc2Cl)c2ccccc2)c2ccccc2N1 (stereo not drawn) | 23.1µM | - | 23.1µM | 5.8µM | - | 7.31µM
Cc1ccc(S(=O)(=O)C[C@@H]2OC[C@H](C(C)C)N2S(=O)(=O)c2ccc(C)cc2)cc1 | - | . | - | 16µM | . | 18µM
COC(=O)N1CCC2(CCCN(c3ncccn3)C2)CC1 | . | . | . | - | . | -
CC(=O)Nc1ccc(NS(=O)(=O)c2cccc3ccccc23)cc1 | ? | - | - | - | - | ?
CCNc1nc(NCc2ccco2)c2ccccc2n1 | . | - | . | 11µM | ? | 11µM
Cc1ccc(S(=O)(=O)N2CCCCC2)cc1NC(=O)COC(=O)Cc1cccc(C(F)(F)F)c1 | - | - | - | ? | - | -
COc1cc(/C=N/N2CCN(C3c4ccccc4-c4ccccc43)CC2)cc(OC)c1O | - | - | - | ? | - | ?

Assay outcomes deposited in PubChem by National Center for Advancing Translational Sciences (NCATS).
